According to PubChem BioAssay (NCATS):
Several values for one entry are separate records, joined by “and”; a condition that tells them apart may be missing. Equal entries are not always repeated. Results filed as inconclusive are left out. Activity calls are given as the source filed them. Calls come from the whole dose curve; as a rule, active = well fitted inhibition curve with a large enough effect; inconclusive = small, poorly fitted or top-dose-only effect; inactive = flat fitted curve, though single readings scatter.

Test system: KB-3-1
Experiment: Cytotoxic Profiling of Annotated Libraries Using Quantitative High-Throughput Screening (AID 1296008); note: nearly all actives have a fitted effect of over 60% in size
Details: Five cell lines viability, CellTiter-Glo ATP luminescence, 48-72 h; max response: hits give low values
In short: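 Cytotoxicity was measured as CellTiter-Glo ATP luminescence, read after 10 min at room temperature. Compound treatment of the cells lasted 48 or 72 hr at 37 degrees Celsius in a qHTS format.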
% is set by controls: 0 for no effect and ±100 for the full control effect; potency is the fitted concentration of half-maximal effect.

Row | SMILES | max response | Potency
1 | CN(C)CCC=C1c2ccccc2CCc2ccccc21 | -15.7% (inactive) | 
2 | CC(C)c1c(C(=O)Nc2ccccc2)c(-c2ccccc2)c(-c2ccc(F)cc2)n1CC[C@@H](O)C[C@@H](O)CC(=O)O | -3.5% (inactive) | 
3 | OCCN1CCN(CCCN2c3ccccc3Sc3ccc(Cl)cc32)CC1 | -16% (inactive) | 
4 | CC(=O)c1ccc2c(c1)N(CCCN(C)C)c1ccccc1S2 | -1.52% (inactive) | 
5 | CSc1ccc2c(c1)N(CCC1CCCCN1C)c1ccccc1S2 (stereo unspecified) | -7.5% (inactive) | 
6 | NC(=O)N/N=C/c1ccc([N+](=O)[O-])o1 | -7.34% (inactive) and -25.8% (inactive) | 
7 | COc1ccc2cc1Oc1ccc(cc1)C[C@H]1c3c(cc4c(c3Oc3cc5c(cc3OC)CCN(C)[C@@H]5C2)OCO4)CCN1C | 0.814% (inactive) | 
8 | CCCn1cnc2c1c(=O)n(CCCCC(C)=O)c(=O)n2C | 4.64% (inactive) | 
9 | CCN(CC)CCSC(=O)C(c1ccccc1)c1ccccc1 | 12.2% (inactive) and -4.64% (inactive) | 
10 | CCN(CC)CCCC(C)Nc1c2ccc(Cl)cc2nc2ccc(OC)cc12 (stereo unspecified) | -7.27% (inactive) | 
11 | CCN(CC)CCNC(=O)c1c(C)[nH]c(/C=C2\C(=O)Nc3ccc(F)cc32)c1C | -5.42% (inactive) | 
12 | CNCCCC1c2ccccc2C=Cc2ccccc21 | 6.95% (inactive) | 
13 | CC(CN1c2ccccc2Sc2ccccc21)N(C)C (stereo unspecified) | 7.29% (inactive) | 
14 | COCCOC(=O)C1=C(C)NC(C)=C(C(=O)OC/C=C/c2ccccc2)C1c1cccc([N+](=O)[O-])c1 (stereo unspecified) | 22.9% (inactive) | 
15 | CN(C)CCCN1c2ccccc2Sc2ccc(Cl)cc21 | -6.48% (inactive) | 
16 | CC(CN(C)C)CN1c2ccccc2CCc2ccccc21 (stereo unspecified) | 4.48% (inactive) | 

Row | SMILES | max response | Potency
17 | CSc1ccc2c(c1)C(N1CCN(C)CC1)Cc1ccccc1S2 (stereo unspecified) | 0.66% (inactive) | 
18 | C=Cc1c(C)c2cc3[nH]c(cc4nc(cc5nc(cc1[nH]2)C(C)=C5CCC(=O)O)C(CCC(=O)O)=C4C)c(C)c3C=C | -3.43% (inactive) | 
19 | CN(C)CCN(Cc1ccccc1)c1ccccn1 | -7.24% (inactive) | 
20 | [Cl][In]([Cl])[Cl] | 0.288% (inactive) and -3.71% (inactive) | 
21 | OCc1cc(C(O)CNCCCCCCOCCCCc2ccccc2)ccc1O (stereo unspecified) | -19.3% (inactive) | 
22 | O=C(O)CN1C(=O)c2cccc3cccc(c23)C1=O | -7.36% (inactive) | 
23 | CC1=C(/C=C/C(C)=C/C=C/C(C)=C/C(=O)O)C(C)(C)CCC1 | -14.5% (inactive) | 
24 | CC(=O)O[C@@]12CO[C@@H]1C[C@H](O)[C@@]1(C)C(=O)[C@H](O)C3=C(C)[C@@H](OC(=O)[C@H](O)[C@@H](NC(=O)OC(C)(C)C)c4ccccc4)C[C@@](O)([C@@H](OC(=O)c4ccccc4)[C@H]21)C3(C)C |  | 7.3 nM (active)
25 | CCCCN(CCCC)CC(O)c1cc(Cl)cc2c1-c1ccc(Cl)cc1/C2=C/c1ccc(Cl)cc1 (stereo unspecified) | -7.25% (inactive) | 
26 | CC(=O)Oc1ccc(C2(c3ccc(OC(C)=O)cc3)C(=O)Nc3ccccc32)cc1 | -1.67% (inactive) and 11.5% (inactive) | 
27 | CN1CCCCC1CCN1c2ccccc2Sc2ccc(S(C)=O)cc21 (stereo unspecified) | -15.2% (inactive) and 0.424% (inactive) | 
28 | CNCCC(Oc1ccc(C(F)(F)F)cc1)c1ccccc1 (stereo unspecified) | 2.04% (inactive) | 
29 | CC1(C)Oc2ccc(C#N)cc2[C@@H](N2CCCC2=O)[C@@H]1O | -0.98% (inactive) and -8.03% (inactive) | 
30 | CN1CCN(C2Cc3ccccc3Sc3ccc(Cl)cc32)CC1 (stereo unspecified) | 6.06% (inactive) | 
31 | O=C1Nc2ccc(Cl)cc2[C@@](C#CC2CC2)(C(F)(F)F)O1 | 17.8% (inactive) and -24.9% (inactive) | 
